Measurements: PubChem BioAssay (NCI)
Compounds without any hit were thinned out: in the full panel of roughly 79,000, 15% have a hit. Active and inactive are the calls of the source. Rule as the data show it: active = growth inhibition above about 70%; inactive = the rest.

test: NCI Yeast Anticancer Drug Screen. Data for the sgs1 mgt1 strain (AID 161);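 also: 0% = growth of cultures given vehicle only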; details: S. cerevisiae sgs1 mgt1 strain, at 50.0 µM, stronger effect = higher value
Outline: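 Read-out: growth inhibition vs vehicle controls. Cells: mutant yeast strain deficient in DNA damage repair.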

SMILES	growth inhibition
O=C1c2ccccc2C(=O)c2sc(Nc3cc(Cl)ccc3Cl)nc21	88.3% (active)
OCC(c1ccccc1)c1ccccc1	76.5% (active)
CN(C)c1nc(=NCc2ccco2)ss1	17.9% (inactive)
C/C=C\C=N\NC(N)=S	-17.4% (inactive)
O=C(/C=N/O)c1c(-c2ccccc2)[nH]c(-c2ccccc2)c1-c1ccccc1	96.3% (active)
Cc1c2ccccc2c(CO)c2cc(F)c3ccccc3c12	84.2% (active)
O=C(O)Cc1cccc2c(=O)c3cccc([N+](=O)[O-])c3[nH]c12	53.1% (inactive)
Cc1ccc(SC2=C(N(C)C)C(=O)c3ccccc3C2=O)cc1	77.3% (active)
O=C1C(Cl)=C(Cl)C(=O)c2cc(Cl)c(Cl)cc21	97.1% (active)
CC1=C(C2CO2)C(=O)C(C)=C(C2CO2)C1=O (stereo not drawn)	99.5% (active)
CCc1cc(CC)c(-c2ccco2)c(COC(=O)NC)c1	94.3% (active)
COC(=O)C(=O)N(c1cc(C)ccc1C)c1cc(C)ccc1C	95% (active)
COC1=CC(=O)c2c(O)c3c(c(O)c2C1=O)C=C(C)OC3O (stereo not drawn)	89% (active)
O=[N+]([O-])c1ccccc1NCCO	-0.15% (inactive)
CCCCCCCCCCCCCCCC[N+](C)(C)CC(=O)O	-1.4% (inactive)
S=C(SSSSC(=S)N1CCCCC1)N1CCCCC1	43.1% (inactive)
COC(O)C12OC3CO[Si](C(C)C)(C(C)C)O[Si](C(C)C)(C(C)C)OC3C1Oc1nc(=O)ccn12 (stereo not drawn)	86.5% (active)
O=C(O)c1ccccc1C(c1ccccc1)c1ccccc1	85.8% (active)
